Measurements: PubChem BioAssay AID652039 (The Scripps Research Institute Molecular Screening Center, 2013)
“And” between values parts separate entries of the source, which are not always exact repeats. Equal values may be shown once. Out of some 370,000 compounds screened, about 3,300 (0.89%) were called active. The full list was thinned out, with actives kept by preference. Values without a mark were called inactive.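 How the source made its calls: active means activation above the mean of all tested compounds plus 3 SD, computed per campaign excluding outliers beyond control limits (cut at about 13% in these data); inactive means the rest.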

These compounds were tested against Kallikrein-7 (Homo sapiens) (UniProt P49862) (assay: activation of human kallikrein-7 proenzyme – biochemical, fluorescence intensity, primary screen (AID 652039)). Settings: purified proKLK7, EDANS-DABCYL substrate fluorescence; at 7 µM; stronger effect = higher value; 100% is mature enzyme control, 0% vehicle.
Kallikrein-7 (Homo sapiens), sequence (P49862 whole entry, looked up): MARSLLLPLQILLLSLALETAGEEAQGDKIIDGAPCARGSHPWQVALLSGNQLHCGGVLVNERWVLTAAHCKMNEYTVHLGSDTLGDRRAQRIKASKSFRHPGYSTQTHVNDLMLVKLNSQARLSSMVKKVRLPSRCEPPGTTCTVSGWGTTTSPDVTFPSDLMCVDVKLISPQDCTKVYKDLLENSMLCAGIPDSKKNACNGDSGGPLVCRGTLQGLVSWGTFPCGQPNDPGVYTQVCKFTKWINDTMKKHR
For `CC(C)[C@H](NC(=O)Nc1ccc(S(N)(=O)=O)cc1)C(=O)O`, the activation was -0.23%.
With `CC(=O)N1CCCN(C2=Nc3ccccc3Sc3ccccc32)CC1` the activation was 0.25%.
`CCOC(=O)[C@]12CCCC=C1N(Cc1ccc(OC)cc1)C(=O)[C@@H]2CC(=O)N1CCOCC1` gave an activation of -0.23%.
Work on `O=C(NC1CCCCN(Cc2ccc(Cl)cc2)C1=O)c1ccc(Br)cc1` (stereo unspecified) yielded an activation of -0.15%.
With `Cc1ccccc1CN1CCCCC(NC(=O)c2cccc(C#N)c2)C1=O` (stereo unspecified) the activation was -1.15%.
`Cc1cc(N2CCN(C)CC2)nc2ccc(NC(=S)N3CCOCC3)cc12` gave an activation of 7.61%.
`CC(=O)C1(C(=O)Nc2nccs2)CC(c2ccccc2C(F)(F)F)=NO1` (stereo unspecified) gave an activation of 1.07%.
For `O=C(Nc1nc2ccc(Cl)cc2s1)c1cc(-c2ccc(Cl)cc2)nc2ccccc12`, the activation was 0.7%.
Compound `COc1cccc2cc(C(=O)N3CCN(C(=O)c4ccccc4)CC3)c(=O)oc12` has an activation of -0.14%.
For `Cc1ccc(NC(=O)c2cc(C)nn2-c2ccccc2)c(C)c1`, the activation was 0.15%.
With `Cn1c(=O)c2cc(NC(=O)NCCc3cccs3)ccc2n1Cc1cccc(C(F)(F)F)c1` the activation was -1.5%.
In the case of `O=C(O)c1ccc2c3c(cccc13)C(=O)N(OS(=O)(=O)c1ccccc1)C2=O`, the activation is reported as 105% (active).
Work on `Cc1oc2nc(SCC(=O)NCc3cccnc3)nc(N)c2c1C` yielded an activation of 0.33%.
In the case of `COc1ccc(-c2cn3cccnc3n2)cc1`, the activation is reported as 73.9% (active).
Compound `COC(=O)c1cc(C(=O)OC)cc(N2C(=O)CC(N3CCN(c4ccccc4)CC3)C2=O)c1` (stereo unspecified) has an activation of -0.42%.
With `CC(=O)N1CCN(C(=O)c2cc(-c3ccc(C)o3)nc3ccccc23)CC1` the activation was 35.2% (active).
For `COc1ccccc1NC(=O)C1=C(C)Nc2nnnn2C1c1cccc(Br)c1` (stereo unspecified), the activation was 0.58%.
In the case of `CCCCOCCCNC(=O)C[C@H]1C[C@@]2(C(=O)OC)C(=C[C@H](C(C)(C)C)O[C@@H]2C)N(CCc2ccc(OC)c(OC)c2)C1=O`, the activation is reported as -0.83%.
Work on `CCC(c1ccc(NC(=O)OC(C)(C)C)cc1)c1cc(OC)cc(OC)c1` (stereo unspecified) yielded an activation of 1.16%.
In the case of `COc1ccc(/C=C2\CC3(OC(C)=O)CCCN2C3)cc1` (stereo unspecified), the activation is reported as 0.04%.
With `Cc1nc2cccnc2nc1C` the activation was -0.19%.
In the case of `Nn1c(SCC(=O)Nc2ccc(S(N)(=O)=O)cc2)nnc1-c1n[nH]c2c1CCC2`, the activation is reported as -0.51%.
For `COCCCn1c(-c2cccs2)nc2nc3ccccc3nc21`, the activation was 22.9% (active).
In the case of `COCc1cc(=O)[nH]c(-c2ccc(C(F)(F)F)cc2)n1`, the activation is reported as 0.23%.
With `Cc1ccc(C(=O)C2CCN(CC(=O)NCCC(C)C)CC2)cc1` the activation was 1.04%.
`COc1ccc2c(c1)CCc1c(C(=O)N3CCCC3)noc1-2` showed an activation of 0.01%.
`Cc1c(NC(=O)C(C)OC(=O)c2ccccc2O)c(=O)n(-c2ccccc2)n1C` (stereo unspecified) showed an activation of 1.12%.
With `CCC1=C(C(=O)OC)C(c2cc(OC)ccc2OC)C(C#N)=C(N)O1` (stereo unspecified) the activation was 15.6% (active).
With `COc1ccc(C2=CC(c3cccc(OC)c3)n3nnnc3N2)cc1` (stereo unspecified) the activation was 42.3% (active).
`CC1CCN(c2oc(-c3ccccc3F)nc2C#N)CC1` gave an activation of -0.12%.
With `CC1(C)CC(=O)CC2(C1)NCC(c1ccccc1Cl)c1c2[nH]c2ccccc12` (stereo unspecified) the activation was 0.29%.
`COc1ccccc1C(=O)COC(=O)CNS(=O)(=O)c1ccc(NC(C)=O)cc1` showed an activation of 0.48%.
`O=C(/C=C/c1cn(-c2ccccc2)nc1-c1ccc2c(c1)OCCO2)NCCCN1CCOCC1` showed an activation of -1.99%.
`COc1ccc(CSc2nnc(-c3cccc(C)c3)n2C)cc1` showed an activation of -0.66%.
With `Clc1ccc2nc(-c3ccccc3)nc(C(Cl)Cl)c2c1` the activation was -0.5%.
Compound `N#Cc1ccc(OC[C@@H](O)CN2CCC(C(O)(c3ccccc3)c3ccccc3)CC2)c(F)c1` has an activation of 0.5%.
`CCOC(=O)[C@]12CCCCC/C=C\1N(Cc1ccc(OC)cc1)C(=O)[C@H]2CC(=O)NCc1ccc(C)o1` gave an activation of 0.76%.
`COC(=O)C1CN(CC(C)C)CCS(=O)(=O)N1Cc1ccc(F)cc1` (stereo unspecified) showed an activation of 0.05%.
For `Cc1ccc(NC(=O)Cc2cccc(F)c2)c(S(=O)(=O)N2CCOCC2)c1`, the activation was -0.14%.
`CN(CCc1ccccc1)C(=O)Cn1nc(-c2ccccc2)ccc1=O` showed an activation of -0.3%.
With `CCCCN(CCCC)CC(O)Cn1c2ccccc2c(=O)c2ccccc21` (stereo unspecified) the activation was 22.1% (active).
With `COc1cccc2cc(S(=O)(=O)c3ccc(C)cc3)/c(=N/NS(=O)(=O)c3ccc(C)cc3)oc12` the activation was 0.14%.
`CC(C)(C)OC(=O)NCc1cc(F)ccc1/C=C/S(=O)(=O)NCCc1ccccc1` showed an activation of 0.29%.
For `C[C@H]1CCC/C=C/C(=O)c2c(O)cc(O)cc2CC(=O)O1`, the activation was 0.41%.
In the case of `O=C(CSc1ncccn1)NC(=O)NCc1ccccc1`, the activation is reported as -0.82%.
In the case of `C=CCn1c(N)c(S(=O)(=O)c2cccs2)c2nc3ccccc3nc21`, the activation is reported as 26.2% (active).
`N#Cc1cnn2cc(CCN3CCOCC3)c(-c3ccc(F)cc3)nc12` gave an activation of 11.7%.
For `Cc1cc(=O)[nH]c(SCC(=O)Nc2ccc(F)cc2F)n1`, the activation was -0.3%.
With `CCOc1ccc(N2C(=O)CC(N(CCc3ccc(OC)c(OC)c3)C(=S)Nc3ccccc3)C2=O)cc1` (stereo unspecified) the activation was 0.29% and 0.35%.
With `CC1C/C(=N/NC(=O)c2cccs2)CC(C)(C)C1` (stereo unspecified) the activation was 0.16%.
For `O=C(/C=C/c1ccc2c(c1)OCCO2)c1ccc(O)cc1`, the activation was 17.6% (active).
`CCOCCCNC(=O)c1cc2c(=O)n3ccccc3nc2s1` was tested, and the activation was 40.6% (active).
With `COc1ccc(-n2c(SCC(=O)OC(C)C)nnc2-c2ccccn2)cc1` the activation was -0.5%.
With `CC(C)N1CCCCC(NC(=O)c2ccc3ccccc3c2)C1=O` (stereo unspecified) the activation was 0.11%.
Work on `CC(=O)N1CCc2cc(S(=O)(=O)NCCC(=O)N3CCCC3)ccc21` yielded an activation of 0.03%.
`Cc1cc2nc3c(=O)[nH]c(=O)nc-3n(C[C@H](O)[C@H](O)[C@H](O)CO)c2cc1C` was tested, and the activation was -49.4%.
